Results reported in PubChem BioAssay (NCI).
About 79,000 compounds went through this panel and 15% of them were active in at least one assay; those are over-represented in the sample as a whole. Rule as the data show it: active = growth inhibition above about 70%; inactive = the rest.

Experiments:
[1] = NCI Yeast Anticancer Drug Screen. Data for the rad50 strain (AID 155);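 also: 0% = growth of vehicle-only cultures of the same strain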; details: S. cerevisiae rad50 strain growth inhibition; at 50.0 µM; active compounds read high
How it was run: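 Cells are treated with compound, grown, and their growth is then scored against vehicle-only cultures of the same repair-deficient yeast strain.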

[2] = NCI Yeast Anticancer Drug Screen. Data for the mec2-1 strain (AID 157); details: S. cerevisiae mec2-1 strain, at 50.0 µM, active compounds read high
How it was run: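 Vehicle-treated cultures served as reference for growth inhibition of compound-exposed mec2-1 yeast.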

[3] = NCI Yeast Anticancer Drug Screen. Data for the sgs1 mgt1 strain (AID 161);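 also: 0% = growth of cultures given vehicle only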; details: S. cerevisiae sgs1 mgt1 strain, at 50.0 µM, active compounds read high
How it was run: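 Read-out: growth inhibition vs vehicle controls. Cells: mutant yeast strain deficient in DNA damage repair.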

[4] = NCI Yeast Anticancer Drug Screen. Data for the cln2 rad14 strain (AID 165);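 also: 0% = growth equal to vehicle treated cultures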; details: S. cerevisiae cln2 rad14 strain, at 50.0 µM, active compounds read high
How it was run: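 Each compound was tested on cln2 rad14 yeast. Inhibition of growth was calculated against vehicle-exposed controls.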

[5] = NCI Yeast Anticancer Drug Screen. Data for the bub3 strain (AID 167); details: S. cerevisiae bub3 mutant strain, at 50.0 µM, active compounds read high
How it was run: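 Part of a panel of yeast mutants defective in DNA damage repair or cell cycle regulation. Each strain is grown with compound, and inhibition is calculated relative to solvent-treated cultures.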

[6] = NCI Yeast Anticancer Drug Screen. Data for the mlh1 rad18 strain (AID 175); details: S. cerevisiae mlh1 rad18 strain growth inhibition; at 50.0 µM; active compounds read high
How it was run: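 Vehicle-treated cultures served as the reference for growth inhibition in a yeast strain carrying DNA damage repair alterations exposed to each compound.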

Measured: growth inhibition

O=[N+]([O-])c1ccc(N/N=C(\Cc2ccccc2)c2ccccc2)c([N+](=O)[O-])c1
inactive: [1] 6.8% | [2] 2.25% | [3] 6.2% | [4] -20.3% | [5] -5.75%

NC(=S)c1ccc(N=Cc2ccccn2)cc1
inactive: [1] -0.25% | [2] -0.35% | [3] -1.7% | [4] -12.3% | [5] 3.1%

O=C(OCC1OC(OCc2ccccc2)C(OC(=O)c2ccccc2)C1OC(=O)c1ccccc1)c1ccccc1 (stereo not drawn)
inactive: [1] -10.2% | [2] -6.1% | [3] -2.4% | [4] -3% | [5] -13.5%

CN(C)CCCn1cnc2cc(Cl)c(Cl)cc21
inactive: [1] 0.2% | [2] -6.4% | [3] -21% | [4] -0.8% | [5] 9.95%

CCCCCCCNC(=O)C(Cl)Cl
inactive: [1] 7.85% | [2] -16.8% | [3] -6.65% | [4] -2.55% | [5] 39.8%

O=[N+]([O-])c1ccccc1SCl
inactive: [1] 11.7% | [2] 5.5% | [3] 5.05% | [4] -21.9% | [5] 2%

CC(C)([NH-])C[NH-].[Cl][Pt+2][Cl]
inactive: [1] -17.1% | [2] -18.8% | [3] -24.5% | [4] -23.4% | [5] -3.8%

CC(C)C1OC2(C)OC(=N)C1(C#N)C(C#N)(C#N)C2C (stereo not drawn)
inactive: [1] -0.75% | [2] 2.2% | [3] -18.5% | [4] -10.7% | [5] -17.5%

Cc1nn(CCO)c2nc(N)nc(N)c12
inactive: [1] 2.05% | [2] 3.35% | [3] -0.4% | [4] -1.45% | [5] -6.35%

Cc1ccc(S(=O)(=O)N2CCSCCSCCSCCSCC2)cc1
inactive: [1] -1.3% | [2] -0.1% | [3] 7.1% | [4] 10.6% | [5] -8.9%

O=[N+]([O-])c1cc(Cl)cc2c1-c1c(Cl)cc(Cl)cc1C2
inactive: [1] 16.8% | [2] 28.3% | [3] 7.65% | [4] 20.8% | [5] -6.25%

C=CC12COC(=O)CC1CCC(=O)C2 (stereo not drawn)
inactive: [1] 4.75% | [2] -10.2% | [3] -14.2% | [4] -19.4% | [5] 13.4%

O=C(CCc1ccc(O)c(O)c1)NCCc1cc(O)cc(OCc2ccccc2)c1
inactive: [1] 9.45% | [2] -6.65% | [3] -10.6% | [4] -19.1% | [5] -44.3%

C=CCOC1OC(CS(=O)(=O)O)C(OC(C)=O)C(OC(C)=O)C1OC(C)=O (stereo not drawn)
inactive: [1] 17.9% | [2] 4.2% | [3] -1.1% | [4] 21.6% | [5] -2.75%

CCC(C#N)NC(=O)NC(C#N)CC (stereo not drawn)
inactive: [1] 0.75% | [2] 14.6% | [3] -9.7% | [4] -1.6% | [5] -16.9%

CN(CC(=O)c1ccc(I)cc1)Cc1ccccc1
inactive: [1] 28.1% | [2] -1.25% | [3] 16.4% | [4] -5.9% | [5] 12.8% | [6] 45.7%

COC(=O)c1nc2nnc(N)n2c(-c2ccc(Cl)cc2)c1C
inactive: [1] -6.3% | [2] 11.1% | [3] 7.25% | [4] -15.9% | [5] -4.35% | [6] 0.75%

C=CCOc1ccccc1C
inactive: [1] -21.9% | [2] -29.9% | [3] -0.85% | [4] 8.1% | [5] -21.7% | [6] -14.9%

CNc1ccccc1C(=O)N/N=C/c1c(O)ccc2ccccc12
inactive: [1] -3.15% | [2] 18.3% | [3] 19% | [4] -10.3% | [5] 36.1% | [6] 2.45%

CC(C)C1=CC2=CCC3C(C)(COC(=O)CSC(C)(C)C)CCCC3(C)C2CC1 (stereo not drawn)
inactive: [1] 14.2% | [2] -2.25% | [3] 31.6% | [4] 18.6% | [5] -1.9% | [6] 20.2%

CCC(=O)Nc1cc([N+](=O)[O-])cc([N+](=O)[O-])c1
inactive: [1] 8.1% | [2] -7.3% | [3] -13.3% | [4] -32.5% | [5] -36.9% | [6] -23.6%

CCCCCC(C)(C)O
inactive: [1] 7.6% | [2] -6.55% | [3] -3.9% | [4] -40.9% | [5] 4.75% | [6] -4.75%

NNC(N)=Nc1cccc2ccccc12
inactive: [1] -2.9% | [2] -7.5% | [3] 0.35% | [4] 15.7% | [5] 11.4% | [6] -18.6%
